Records with an inconclusive call do not appear. Calls of active or inactive are those of the source. Calls follow the shape of the dose curve; as a rule, active = well fitted inhibition curve with a large enough effect; inconclusive = small, poorly fitted or top-dose-only effect; inactive = flat fitted curve, though single readings scatter. Where a SMILES comes first, the peptide text is derived from it. The star is where a group is joined. Cbz = O=C(OCc1ccccc1)*
Each compound was assayed against ATP-dependent translocase ABCB1 (Homo sapiens) (UniProt P08183) (assay: qHTS for characterization and localization of zebrafish homologs of the human ABCB1 multidrug transporter: P-gp overexpressing MDR-19 cells). Details: MDR-19 cells overexpressing P-gp, CellTiter-Glo luminescence viability, 72 h; series mostly up to 46.1 µM; activity change, negative = inhibition: at the top concentration.
Sequence of ATP-dependent translocase ABCB1 (Homo sapiens) (P08183 whole entry, looked up): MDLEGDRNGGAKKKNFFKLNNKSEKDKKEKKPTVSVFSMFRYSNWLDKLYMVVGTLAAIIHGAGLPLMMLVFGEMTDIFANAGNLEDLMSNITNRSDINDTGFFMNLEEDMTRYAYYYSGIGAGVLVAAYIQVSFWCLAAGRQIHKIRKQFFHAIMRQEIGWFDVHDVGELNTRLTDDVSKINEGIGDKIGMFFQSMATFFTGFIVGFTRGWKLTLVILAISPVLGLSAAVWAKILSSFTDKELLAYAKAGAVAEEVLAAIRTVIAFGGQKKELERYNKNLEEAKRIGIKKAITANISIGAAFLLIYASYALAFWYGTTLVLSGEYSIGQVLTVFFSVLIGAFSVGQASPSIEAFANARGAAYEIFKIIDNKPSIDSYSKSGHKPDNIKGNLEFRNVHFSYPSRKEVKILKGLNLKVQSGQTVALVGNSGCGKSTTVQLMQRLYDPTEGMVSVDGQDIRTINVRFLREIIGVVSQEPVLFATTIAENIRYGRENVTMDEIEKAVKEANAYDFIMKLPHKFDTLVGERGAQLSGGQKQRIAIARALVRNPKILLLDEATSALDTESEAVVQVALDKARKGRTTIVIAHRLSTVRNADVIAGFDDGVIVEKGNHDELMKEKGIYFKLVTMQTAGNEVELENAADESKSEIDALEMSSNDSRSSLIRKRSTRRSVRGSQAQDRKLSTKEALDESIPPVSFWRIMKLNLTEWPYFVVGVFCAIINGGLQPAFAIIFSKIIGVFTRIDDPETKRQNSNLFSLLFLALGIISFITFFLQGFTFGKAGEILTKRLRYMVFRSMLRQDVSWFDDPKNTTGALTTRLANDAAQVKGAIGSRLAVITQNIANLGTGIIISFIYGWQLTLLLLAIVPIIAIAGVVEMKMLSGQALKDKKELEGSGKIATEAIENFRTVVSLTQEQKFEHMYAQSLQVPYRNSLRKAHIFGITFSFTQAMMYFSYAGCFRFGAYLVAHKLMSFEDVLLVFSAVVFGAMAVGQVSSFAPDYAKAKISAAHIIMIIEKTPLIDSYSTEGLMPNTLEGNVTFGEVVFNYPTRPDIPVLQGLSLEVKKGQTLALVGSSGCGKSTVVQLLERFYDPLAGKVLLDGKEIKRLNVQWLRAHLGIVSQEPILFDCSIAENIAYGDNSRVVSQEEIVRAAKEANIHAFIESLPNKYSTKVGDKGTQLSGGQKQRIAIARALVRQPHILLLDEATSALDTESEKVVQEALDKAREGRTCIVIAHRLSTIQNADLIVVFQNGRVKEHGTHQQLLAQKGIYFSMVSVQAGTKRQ
Summary of the method: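 About 90 known P-gp substrates were titrated onto four cell lines: vector control, MDR-19 (human P-gp) and zebrafish Abcb4 or Abcb5 transfectants. After 72 h, ATP luminescence (CellTiter-Glo) gave curves; cytotoxic required AC50 < 10 uM, >50% response and inhibitory curve class.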

| SMILES | activity change, negative = inhibition | Potency |
| --- | --- | --- |
| COc1cc(N2CCC(O)CC2)ccc1Nc1nc(Nc2ccccc2S(=O)(=O)C(C)C)c2[nH]cnc2n1 | -15.7% (inactive) |  |
| C=CCn1c(=O)c2cnc(Nc3ccc(N4CCN(C)CC4)cc3)nc2n1-c1cccc(C(C)(C)O)n1 |  | 4.69 µM (active) |
| COc1cccc2c1C(=O)c1c(O)c3c(c(O)c1C2=O)C[C@@](O)(C(=O)CO)C[C@H]3O[C@H]1C[C@H](N)[C@@H](O)[C@H](C)O1 |  | 11.8 µM (active) |
| O=C(NC1CCNCC1)c1[nH]ncc1NC(=O)c1c(Cl)cccc1Cl | -24% (inactive) |  |
| CC1(C)CC(NC(=O)C(=O)Nc2ccc(Br)cc2)CC(C)(C)N1 | -6.87% (inactive) |  |
| CC1(C)CC[C@]2(C(=O)OC3OC(CO)C(O)C(O)C3O)CC[C@]3(C)C(=CCC4[C@@]5(C)CC[C@H](OC6OC(C(=O)O)C(O)C(O)C6O)C(CO)(CO)C5CC[C@]43C)[C@@H]2C1 (stereo partly drawn) | 4.43% [at 15.2 µM] (inactive) |  |
| COC(C(=O)N1Cc2[nH]nc(NC(=O)c3ccc(N4CCN(C)CC4)cc3)c2C1)c1ccccc1 (stereo not drawn) | -7.32% (inactive) |  |
| CCS(=O)(=O)c1cccc(-c2cc(C(=O)NC3CCN(C)CC3)c(C)c3[nH]c4ncc(C)cc4c23)c1 | -8.71% (inactive) |  |
| C#CCN(Cc1cc2c(=O)n(C)c(CN3CCN(C)CC3)nc2cc1Cl)c1ccc(C(=O)NCc2cccnc2)cc1 | -24.7% (inactive) |  |
| CC(C)C[C@@H](C=O)NC(=O)[C@H](CC(C)C)NC(=O)[C@H](CC(C)C)NC(=O)OCc1ccccc1 (Cbz-Leu-Leu-Leu-aldehyde) |  | 3.72 µM (active) |
| CN(C)C1CCN(C(=O)c2ccc(NC(=O)Nc3nc(N4CCOCC4)nc(N4CCOCC4)n3)cc2)CC1 | 2.28% (inactive) |  |
| NC(=O)Nc1cc(-c2cccc(F)c2)sc1C(=O)N[C@H]1CCCNC1 |  | 8.33 µM (active) |
| CCN(CCCO)CCCOc1ccc2c(Nc3cc(CC(=O)Nc4cccc(F)c4)[nH]n3)ncnc2c1 | -4.66% (inactive) |  |
